# From PubChem BioAssay
# Active and inactive are the calls of the source. Unless noted, no stated cut-off is given here; in the data, active means inhibition above about 80%; inactive means the rest.
# What was measured:
# [1] = growth inhibition, single agent or in combination, cell-based, chromothripsis tumors, cisplatin or BGB combos (AID 1671449); conditions: LFS_MB_P medulloblastoma cells;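 further: cells exposed for 96 hours; 0% = vehicle DMSO and 100% = killing by high DMSO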
# [2] = growth inhibition, single agent and combos, cell-based, chromothripsis tumors, cisplatin or BGB combos (AID 1671450); conditions: HDN33 neuroblastoma cells, stronger effect = higher value;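 further: cells exposed to compound for four days; 0% = vehicle DMSO and 100% = cell killing by high DMSO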
# [3] = growth inhibition, single agents and combos, ICB984, cell-based, cisplatin or BGB combos, synergistic combos for chromothripsis tumors (AID 1671451; call rule not given here;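 further: cells exposed for 96 hours before readout; 0% = vehicle DMSO and 100% = killing by high DMSO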); conditions: ICB984 medulloblastoma cells, drug combinations, stronger effect = higher value
# [4] = growth inhibition, single agents and combos, LFS_MB_1R, cell-based, cisplatin or BGB combos, synergistic combos for chromothripsis tumors (AID 1671452); conditions: LFS_MB_1R medulloblastoma cells, stronger effect = higher value;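 further: cells exposed for 96 hours before readout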
# [5] = growth inhibition, single agents and combos, HTB85, cell-based, BGB or cisplatin IC20 combos, synergistic combos for chromothripsis tumors (AID 1671453); conditions: HTB85 osteosarcoma cells, drug combinations, stronger effect = higher value;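 further: cells exposed for 96 hours before readout; 0% = vehicle DMSO and 100% = high DMSO killing control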
# [6] = growth inhibition, single agents and combos, CRL2098, cell-based, BGB or cisplatin IC20 combos, synergistic combos for chromothripsis tumors (AID 1671454); conditions: CRL2098 osteosarcoma cells, drug combinations, stronger effect = higher value;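 further: cells exposed for 96 h before readout; 0% = vehicle DMSO and 100% = killing by high DMSO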
# [7] = growth inhibition, single agents and combos, HD-MB03, cell-based, BGB or cisplatin IC20 combos, synergistic combos for chromothripsis tumors (AID 1671455; in the data active means inhibition above about 83%;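 further: 0% = vehicle DMSO and 100% = high DMSO as cytotoxic control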); conditions: HD-MB03 medulloblastoma cells, stronger effect = higher value
# [8] = growth inhibition, single agents and combos, UWB1.289, cell-based, BGB or cisplatin combos, synergistic combos for chromothripsis tumors (AID 1671456); conditions: UWB1.289 ovarian carcinoma cells, stronger effect = higher value;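 further: cells exposed to compound for four days; 0% = vehicle DMSO and 100% = killing by high DMSO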
# [9] = growth inhibition, single agents and combos, LFS_MB_2R, cell-based, cisplatin combos, synergistic combos for chromothripsis tumors (AID 1671457); conditions: LFS_MB_2R medulloblastoma cells, stronger effect = higher value;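 further: cells exposed to compound for four days before readout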
# [10] = growth inhibition, MDA-MB-436, cell-based, BGB or cisplatin combos, synergistic combos for chromothripsis tumors (AID 1671458; call rule not given here;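 further: cells exposed for 96 hours; 0% = vehicle DMSO and 100% = killing by high DMSO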); conditions: MDA-MB-436 breast carcinoma growth inhibition, drug combinations, stronger effect = higher value
# [11] = UWB1.289_BRCA1 ovarian cancer growth, cell-based, BGB or cisplatin combinations (AID 1671459); conditions: UWB1.289 BRCA1 ovarian carcinoma, drug combinations, stronger effect = higher value
# [12] = drug combination toxicity in non-malignant astrocytes – cell-based, BGB or cisplatin IC20 combos, cytotoxicity control for chromothriptic childhood tumor combination screen (AID 1671460); conditions: Human astrocytes, viability inhibition, drug combinations, at 0.5 µM, stronger effect = higher value;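 further: cells exposed to compounds for 96 hours before viability readout; 0% = vehicle and 100% = killing control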
# [13] = BT084 cell growth, single and combined drugs, ICGC_MB145, cisplatin and BGB IC40 combos (AID 1671461); conditions: BT084 medulloblastoma cells, drug combinations, stronger effect = higher value;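 further: cells exposed to drugs for 96 hours; 0% = vehicle DMSO and 100% = high DMSO full killing control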
# [14] = RCMB18 cell growth, single agent and combined, cisplatin and BGB IC40 combos (AID 1671462); conditions: RCMB18 medulloblastoma cells, stronger effect = higher value;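 further: cells exposed to compound for four days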
# [15] = CRL1545 cell growth, single agent and combined, cisplatin and BGB IC20 combos (AID 1671464); conditions: CRL1545 osteosarcoma cells, stronger effect = higher value;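 further: cells exposed to compound for 96 hours before readout; 0% = vehicle DMSO and 100% = high DMSO killing control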
# [16] = galactose survival enhancers in mitochondrial complex I cybrids – cell-based, galactose medium, ATP luminescence, primary screen (AID 1645843;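 active means z-score of at least 1.8 in each of two replicates, scored against plate mean and spread of sample wells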;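 further: positive z means more ATP and so rescue of galactose-driven cybrid death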); conditions: complex I mutant cybrid cells, 72 h, stronger effect = higher value
# [17] = measured here: combination with BGB IC40, at 0.05 µM
# [18] = measured here: with BGB IC20 combination, at 0.5 µM
# [19] = measured here: with cisplatin IC20 combination, at 0.5 µM
# [20] = measured here: combination with cisplatin, at 0.5 µM
# [21] = measured here: combination with cisplatin, at 5 µM
smiles,measurement,setting,value
NC(=O)c1ncn(C2OC(CO)C(O)C2O)c1O (centres undefined),inhibition,"[1]; at 0.5 µM, stronger effect = higher value",-12.6% (inactive)
same,inhibition,"[1]; measured here: combination with BGB IC20, at 0.005 µM",-7.32%
same,inhibition,"[1]; measured here: combination with BGB IC40, at 0.005 µM",-2.51%
same,inhibition,[1]; [17],-10.8%
same,inhibition,"[1]; measured here: combination with cisplatin, at 0.5 µM, stronger effect = higher value",-6.4%
same,inhibition,"[1]; measured here: combination with cisplatin, at 5 µM, stronger effect = higher value",-30%
same,inhibition,"[2]; BGB combo, at 5 µM",5.04%
same,inhibition,[2]; at 0.5 µM,6.65% (inactive)
same,inhibition,"[2]; cisplatin combo, at 5 µM",-12.8%
same,inhibition,[2]; [18],16.7%
same,inhibition,[2]; [19],12.5%
same,inhibition,"[2]; single agent, at 5 µM",-11%
same,inhibition,"[3]; BGB IC20 combo, at 0.005 µM",6.56%
same,inhibition,"[3]; BGB IC40 combo, at 0.005 µM",-22.2%
same,inhibition,"[3]; BGB IC40 combo, at 0.05 µM",-25%
same,inhibition,[3]; at 0.5 µM,-19.3% (inactive)
same,inhibition,"[3]; cisplatin combo, at 0.05 µM",-25%
same,inhibition,"[3]; cisplatin combo, at 0.5 µM",-21.3%
same,inhibition,"[3]; cisplatin combo, at 5 µM",9.18%
same,inhibition,"[3]; measured here: 5 uM single agent, at 5 µM",-10.8%
same,inhibition,[4]; at 0.5 µM,-1.69% (inactive)
same,inhibition,[4]; [17],11.9%
same,inhibition,[4]; [20],14.5%
same,inhibition,[4]; [21],1.36%
same,inhibition,[5]; at 0.5 µM,-21.2% (inactive)
same,inhibition,"[5]; measured here: with BGB IC20, at 0.5 µM",-45.8%
same,inhibition,"[5]; measured here: with BGB IC20, at 5 µM",-14%
same,inhibition,"[5]; measured here: with cisplatin IC20, at 0.5 µM",-13.3%
same,inhibition,"[5]; measured here: with cisplatin IC20, at 5 µM",26.5%
same,inhibition,"[5]; single agent, at 5 µM",4.97%
same,inhibition,[6]; at 0.5 µM,-22.6% (inactive)
same,inhibition,"[6]; measured here: combination with BGB at IC20, at 0.5 µM",-31.9%
same,inhibition,"[6]; measured here: combination with cisplatin at IC20, at 0.5 µM",-21.8%
same,inhibition,[7]; at 0.5 µM,-5.96% (inactive)
same,inhibition,"[7]; measured here: combo with BGB at IC20, at 0.5 µM",-11.6%
same,inhibition,"[7]; measured here: combo with cisplatin at IC20, at 0.5 µM",0.212%
same,inhibition,[8]; at 0.5 µM,2.16% (inactive)
same,inhibition,"[8]; measured here: inhibition with BGB combination, at 0.05 µM",-15.4%
same,inhibition,"[8]; measured here: inhibition with cisplatin combination, at 0.05 µM",-3.17%
same,inhibition,[9]; at 0.5 µM,-17.9% (inactive)
same,inhibition,[9]; [20],-10.4%
same,inhibition,[9]; [21],-9.64%
same,inhibition,[10]; at 0.5 µM,-15.6% (inactive)
same,inhibition,"[10]; measured here: BGB combination, at 0.5 µM",-16%
same,inhibition,"[10]; measured here: BGB combination, at 5 µM",-1.99%
same,inhibition,"[10]; measured here: cisplatin combination, at 0.5 µM",-28.5%
same,inhibition,"[10]; measured here: cisplatin combination, at 5 µM",-10.8%
same,inhibition,"[11]; BGB combination, concentration series, at 5 µM",5.96%
same,inhibition,[11]; at 0.5 µM,2.34% (inactive)
same,inhibition,"[11]; cisplatin combination, concentration series, at 5 µM",12.4%
same,inhibition,[12],-5.39% (inactive)
same,inhibition,[12]; measured here: combo with BGB IC20,-5.58%
same,inhibition,[12]; measured here: combo with cisplatin IC20,-13.5%
same,inhibition,[13]; at 0.5 µM,-0.897% (inactive)
same,inhibition,"[13]; cisplatin combination, at 0.5 µM",6.23%
same,inhibition,"[13]; cisplatin combination, at 5 µM",-20.7%
same,inhibition,"[13]; measured here: BGB IC40 combination 0.05 uM, at 0.05 µM",5.17%
same,inhibition,"[13]; single agent, at 5 µM",-12.6%
same,inhibition,[14]; at 0.5 µM,-9.69% (inactive)
same,inhibition,"[14]; cisplatin combo, at 5 µM",0.143%
same,inhibition,"[14]; measured here: BGB IC40 combination, at 0.05 µM",-17.2%
same,inhibition,[14]; [20],9.55%
same,inhibition,"[14]; single agent, at 5 µM",-31.2%
same,inhibition,[15]; at 0.5 µM,-13.2% (inactive)
same,inhibition,[15]; [18],2.45%
same,inhibition,[15]; [19],-21%
same,inhibition,"[15]; single agent, at 0.05 µM",13%
same,inhibition,"[15]; single agent, at 5 µM",22.2%
CCCCn1nnnc1NC(=O)N1C2CCCCC1CCC2,z-score,[16],0.915 (inactive)
